Assay results taken from publication PMC4336329 (PLoS ONE, 2015).
The campaign covered roughly 310,000 compounds. About 14,000 (4.5%) showed an effect of 50% or more. Effects have a minus sign here. Many of the other results were omitted from the sample, so strong results are more common in it than they were.

target: human ether-à-go-go-related gene (hERG) potassium channel (human, UniProt Q12809); test: primary screen, population patch clamp on CHO cells stably expressing hERG; higher = less effect of the substance
Sequence (Q12809 whole entry, looked up): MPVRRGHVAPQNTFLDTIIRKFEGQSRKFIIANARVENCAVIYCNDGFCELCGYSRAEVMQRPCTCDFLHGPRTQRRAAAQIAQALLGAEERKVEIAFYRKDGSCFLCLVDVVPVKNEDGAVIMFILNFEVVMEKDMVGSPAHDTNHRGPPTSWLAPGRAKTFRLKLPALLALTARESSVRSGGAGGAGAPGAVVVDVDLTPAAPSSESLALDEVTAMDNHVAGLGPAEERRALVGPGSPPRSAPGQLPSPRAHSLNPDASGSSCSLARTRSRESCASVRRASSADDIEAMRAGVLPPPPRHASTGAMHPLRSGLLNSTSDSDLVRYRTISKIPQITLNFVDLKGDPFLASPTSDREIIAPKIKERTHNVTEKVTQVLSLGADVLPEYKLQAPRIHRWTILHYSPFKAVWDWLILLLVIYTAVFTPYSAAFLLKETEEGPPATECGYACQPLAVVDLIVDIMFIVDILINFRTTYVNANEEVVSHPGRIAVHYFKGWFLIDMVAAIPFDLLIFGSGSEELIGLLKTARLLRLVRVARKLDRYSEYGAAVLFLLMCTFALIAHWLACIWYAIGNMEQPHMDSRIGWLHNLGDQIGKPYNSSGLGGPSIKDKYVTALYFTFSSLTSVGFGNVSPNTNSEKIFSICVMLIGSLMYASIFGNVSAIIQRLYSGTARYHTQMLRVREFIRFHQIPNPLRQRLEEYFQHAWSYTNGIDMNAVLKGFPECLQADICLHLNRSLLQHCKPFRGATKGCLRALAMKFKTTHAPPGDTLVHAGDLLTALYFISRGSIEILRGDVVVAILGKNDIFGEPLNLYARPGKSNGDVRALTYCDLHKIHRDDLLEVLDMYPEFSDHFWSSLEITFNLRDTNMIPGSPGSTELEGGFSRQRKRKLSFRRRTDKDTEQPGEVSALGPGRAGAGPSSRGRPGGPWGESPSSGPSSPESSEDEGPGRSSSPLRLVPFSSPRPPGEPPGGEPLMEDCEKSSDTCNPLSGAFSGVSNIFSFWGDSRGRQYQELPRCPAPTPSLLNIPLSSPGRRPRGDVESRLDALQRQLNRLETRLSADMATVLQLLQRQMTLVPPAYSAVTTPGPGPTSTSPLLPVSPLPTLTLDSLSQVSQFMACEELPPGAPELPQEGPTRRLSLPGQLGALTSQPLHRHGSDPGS
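Also: peak tail current of the secondary pulse compared with the same well before compound.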

Row | SMILES | hERG current change (%, negative = inhibition) at 10uM
1 | CC(C)c1ccc(NC2CCCN(C(=O)c3cnc4ccccn4c3=O)C2)cc1 (centres unmarked) | 12%
2 | CC1CCCCC1NC(=O)CCCn1c(=S)[nH]c2ccsc2c1=O (centres unmarked) | 12.9%
3 | COC(=O)c1ccc(CO/N=C2\CCCc3nonc32)cc1 | -35.1%
4 | CCC(C)(C)c1ccc(OCCCC[n+]2cccc(C)c2C)c(C(C)(C)CC)c1.[Br-] | -75.8%
5 | COc1ccc2c(c1)c(C(=O)N/N=C/c1cccc(Br)c1)c(C)n2C | -15.9%
6 | NNC(=O)c1ccc(COc2ccc3c(c2)CCC3)o1 | 0.852%
7 | COc1ccc(NC(=O)CSc2c3c(nc4ccccc24)CCC3)c(OC)c1 | -36.9%
8 | Cc1ccc(-c2cc(-c3ccccc3)cc(-c3ccccc3)[n+]2-c2ccccc2C(=O)O)cc1.[O-][Cl+3]([O-])([O-])[O-] | -21.5%
9 | C=CCNC(=O)c1onc(CSc2ccc(F)c(F)c2)c1C(=O)NCC=C | -64.5%
10 | O=C(NCc1ccc(Cl)cc1)C(=O)NCC1OCCN1S(=O)(=O)c1ccc2c(c1)OCCO2 (centres unmarked) | -7.02%
11 | NC(=O)c1ccc(NC(=O)CSc2nnc(-c3ccc4c(c3)OCO4)o2)cc1 | 2.05%
12 | CCN(CC(=O)NCc1ccc(Cl)cc1)C(=O)CSc1cc(C)ccc1C | -47.5%
13 | CCCN(Cc1nnc(-c2ccccc2Cl)o1)C(=O)c1cc(S(=O)(=O)N2CCOCC2)ccc1F | -47.7%
14 | Cc1ccc(OCCCCN2CCCC(C)C2)c([N+](=O)[O-])c1.O=C(O)C(=O)O (centres unmarked) | -69%
15 | COc1ccc(CN2CCN(Cc3ccc4ccccc4c3)CC2)cc1OC.O=C(O)C(=O)O | -67%
16 | Cc1ccccc1NC(=O)c1nn(C)c(C(=O)Nc2ccccc2C)c1[N+](=O)[O-] | 0.0696%
17 | CC(=O)Nc1ccc(NC(=O)C(C)OC(=O)c2cccc(S(=O)(=O)N3CCCC3)c2)cc1 (centres unmarked) | 10.4%
18 | COc1ccccc1Nc1nc(C)cc(=O)[nH]1 | -7.91%
19 | Cn1cnc(S(=O)(=O)NC2CCN(Cc3c(F)cccc3Cl)CC2)c1 | -18.6%
20 | Nc1ccc(C(=O)OCC(=O)c2cccc([N+](=O)[O-])c2)cc1 | 39.8%
21 | Cc1ccc(NC(=O)C2CCCN(C(=O)c3ccc(Cl)cc3)C2)cc1 (centres unmarked) | -33.4%
22 | O=C(CSc1ncn[nH]1)Nc1ccc(Br)cc1F | -5.57%

Row | SMILES | hERG current change (%, negative = inhibition) at 10uM
23 | COc1cccc(OCC(O)CN2CCc3ccccc3C2)c1.Cl (centres unmarked) | -71.1%
24 | COc1cc(NC(=O)Nc2cccc([N+](=O)[O-])c2)cc(OC)c1 | 1.42%
25 | COc1ccc(N2CCN(C(=O)c3ccc(CS(=O)Cc4ccc(Cl)cc4)o3)CC2)cc1 (centres unmarked) | -50.1%
26 | O=C(c1cc([N+](=O)[O-])ccc1N1CCOCC1)N1CCN(c2ccccc2)CC1 | -32.3%
27 | CCN(CC)CCCCCCCCOC(=O)c1cc(OC)c(OC)c(OC)c1.Cl | -50.1%
28 | CCCCOc1ccc(C(=O)NCC(=O)N2CCN(Cc3ccc4c(c3)OCO4)CC2)cc1 | -42.4%
29 | Cc1c(NS(=O)(=O)c2ccc(Cl)c(C(=O)OC(C)C(=O)NCc3ccco3)c2)c(=O)n(-c2ccccc2)n1C (centres unmarked) | -77.5%
30 | CCOC(=O)c1sc(=NC(=O)c2ccc(OC(C)C)cc2)n(C)c1C | 10.8%
31 | Cc1ccc(S(=O)(=O)N2CCC(C(N)=O)CC2)cc1C(=O)NC1CCCCC1 | 18.9%
32 | COc1cc(/C=C/C(=O)OCC(=O)NCC(=O)Nc2cccc(C)c2C)ccc1OC(F)F | -25.7%
33 | Cc1ccc(N/N=C(\C#N)C(=N)N2CCCCCC2)cc1 | 12.7%
34 | C/C(=N\NC(=O)CN1CCN(S(=O)(=O)c2ccc(C)cc2)CC1)c1ccc(O)cc1 | -6.97%
35 | Cc1ccccc1OCC(=O)O/N=C(\N)Cc1cccs1 | 5.34%
36 | Cc1ccsc1-c1nc(CSCC(=O)N2CCN(c3ccccc3)CC2)c(C)o1 | -21.1%
37 | NC(=O)Cn1cc(C(=O)c2ccccc2F)c2ccccc21 | 25.1%
38 | COc1ccc(N2CCN(C(=O)CCc3nnc4ccc(N5CCC(C)CC5)nn34)CC2)cc1 | -66.1%
39 | Cc1nc(Cc2nnc(SCC(=O)N3CCN(c4ccc(F)cc4)CC3)o2)cs1 | -50.9%
40 | O=C(CSc1nc2ncc(Br)cc2[nH]1)c1cccc([N+](=O)[O-])c1 | -45.7%
41 | Cc1ccc2[nH]c3c(=O)n(Cc4ccccn4)cnc3c2c1 | -1.6%
42 | O=C(/C=C/c1ccccc1)Nc1cc(NC(=O)/C=C/c2ccccc2)cc(C(=O)O)c1 | 21.4%
43 | O=C(O)C(=O)O.O=[N+]([O-])c1cccc(OCCN2CCC(Cc3ccccc3)CC2)c1 | -71.1%
44 | CC12C=CC3(O1)C(C(=O)N1CCCOC13)C2C(=O)O (centres unmarked) | -2.54%
